From PubChem BioAssay AID1159580 (chemical genetic matrix, 2015)
Out of some 5,500 compounds screened, about 2,000 (36%) were called active. Inconclusive results (about 18%) are left out. Rule as the data show it: active = normalized growth mostly below about 0.91 (no sharp cut-off); inconclusive = no clear call, values can overlap the other calls; inactive = mostly above about 0.92. The list shows a part of the results.

Test: chemical genetic growth profiling, strain panel (AID 1159580);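 also: tested at 20 µM; growth read once vehicle control cultures reached saturation at 30 °C; 1 = growth at the plate median or of vehicle wells; lower values mean less growth of the strain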
Conditions: growth OD
[1] = S. cerevisiae deletion strains, locus YGR078C, strain PAC10, stronger effect = lower value
[2] = S. cerevisiae deletion strains, locus YNL322C, strain KRE1, stronger effect = lower value

Measured: normalized growth

CCC(C)N(C)C(=O)c1cc2ccccc2c(-c2ccccc2Cl)n1 (stereo unspecified)
inactive: S. cerevisiae deletion strains, locus YAL040C, strain CLN3, stronger effect = lower value 0.965 | S. cerevisiae deletion strains, locus YDR363W, strain ESC2, stronger effect = lower value 0.973 | S. cerevisiae deletion strains, locus YER002W, strain NOP16, stronger effect = lower value 1.03 | [1] 0.998 | S. cerevisiae deletion strains, locus YNL175C, strain NOP13, stronger effect = lower value 1 | S. cerevisiae deletion strains, locus YNL197C, strain WHI3, stronger effect = lower value 0.95 | S. cerevisiae deletion strains, locus YNL224C, strain SQS1, stronger effect = lower value 0.988 | [2] 0.987 | S. cerevisiae deletion strains, locus YOR083W, strain WHI5 (second series), stronger effect = lower value 0.955

S=c1[nH]c2ccccc2[nH]1
inactive: S. cerevisiae deletion strains, locus YAL013W, strain DEP1, stronger effect = lower value 0.988 | S. cerevisiae deletion strains, locus YBR229C, strain ROT2, stronger effect = lower value 1.01 | S. cerevisiae deletion strains, locus YDL101C, strain DUN1, stronger effect = lower value 1.02 | S. cerevisiae deletion strains, locus YDR150W, strain NUM1, stronger effect = lower value 0.993 | S. cerevisiae deletion strains, locus YEL061C, strain CIN8, stronger effect = lower value 0.982 | [1] 1.02 | S. cerevisiae deletion strains, locus YHR030C, strain SLT2, stronger effect = lower value 1 | S. cerevisiae deletion strains, locus YHR087W, strain rtc3, stronger effect = lower value 1.01 | S. cerevisiae deletion strains, locus YJR043C, strain POL32, stronger effect = lower value 0.988 | S. cerevisiae deletion strains, locus YJR075W, strain HOC1, stronger effect = lower value 1.01 | S. cerevisiae deletion strains, locus YLR039C, strain RIC1, stronger effect = lower value 0.99 | S. cerevisiae deletion strains, locus YLR058C, strain SHM2 (second series), stronger effect = lower value 0.991 | S. cerevisiae deletion strains, locus YLR085C, strain ARP6, stronger effect = lower value 0.976 | S. cerevisiae deletion strains, locus YLR262C, strain YPT6, stronger effect = lower value 0.986 | S. cerevisiae deletion strains, locus YML094W, strain GIM5, stronger effect = lower value 1.06 | S. cerevisiae deletion strains, locus YMR219W, strain ESC1, stronger effect = lower value 0.999 | S. cerevisiae deletion strains, locus YMR263W, strain SAP30, stronger effect = lower value 0.984 | S. cerevisiae deletion strains, locus YMR307W, strain GAS1, stronger effect = lower value 0.87 | S. cerevisiae deletion strains, locus YNL128W, strain TEP1, stronger effect = lower value 1.02 | S. cerevisiae deletion strains, locus YNL153C, strain GIM3, stronger effect = lower value 1.01 | S. cerevisiae deletion strains, locus YNL298W, strain CLA4 (second series), stronger effect = lower value 0.997 | [2] 1 | S. cerevisiae deletion strains, locus YNR030W, strain Alg12, stronger effect = lower value 1.01 | S. cerevisiae deletion strains, locus YPL055C, strain LGE1, stronger effect = lower value 0.961 | S. cerevisiae deletion strains, locus YPL241C, strain CIN2, stronger effect = lower value 1.03 | S. cerevisiae deletion strains, locus YPR135W, strain CTF4, stronger effect = lower value 1.01 | S. cerevisiae strains, strain wild type, stronger effect = lower value 0.995
